# Several values for one entry are separate records, joined by “and”; a condition that tells them apart may be missing. Identical values can stand only once. This is part of a sample that, as a whole, favours compounds with a hit. Of some 79,000 tested, about 15% had one in any assay. Where a structure was tested more than once in an assay, its records may differ in their call. Activity calls are given as the source filed them. Rule as the data show it: active = growth inhibition above about 70%; inactive = the rest.
# What was measured:
# [1] = NCI Yeast Anticancer Drug Screen. Data for the mec2-1 strain (AID 157); settings: S. cerevisiae mec2-1 strain, stronger effect = higher value
# Procedure, shortened: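 Mutant yeast (mec2-1) grown with compound; growth inhibition relative to vehicle control reported.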
# [2] = NCI Yeast Anticancer Drug Screen. Data for the rad14 strain (AID 159);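 also: 0% = growth of vehicle-treated control cultures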; settings: S. cerevisiae rad14 strain growth inhibition, stronger effect = higher value
# Procedure, shortened: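 Vehicle-treated cultures served as the baseline for growth inhibition of a DNA repair-mutant yeast strain exposed to each compound.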
# [3] = NCI Yeast Anticancer Drug Screen. Data for the sgs1 mgt1 strain (AID 161);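 also: 0% = growth of cultures given vehicle only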; settings: S. cerevisiae sgs1 mgt1 strain, stronger effect = higher value
# Procedure, shortened: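 Growth of a repair-deficient yeast mutant was monitored after compound treatment and expressed as inhibition relative to vehicle-treated cultures.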
# [4] = NCI Yeast Anticancer Drug Screen. Data for the CLN2oe strain (AID 163);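 also: 0% = growth of vehicle-only control cultures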; settings: S. cerevisiae CLN2oe strain, stronger effect = higher value
# Procedure, shortened: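 Compounds are applied to yeast harbouring a defined cell-cycle control change; reduced growth compared with vehicle-treated controls gives the value.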
# [5] = NCI Yeast Anticancer Drug Screen. Data for the cln2 rad14 strain (AID 165);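 also: 0% = growth equal to vehicle treated cultures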; settings: S. cerevisiae cln2 rad14 strain, stronger effect = higher value
# Procedure, shortened: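 Readout is yeast growth inhibition versus vehicle-treated controls, using a strain with cln2 and rad14 alterations exposed to compound.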
# [6] = NCI Yeast Anticancer Drug Screen. Data for the bub3 strain (AID 167); settings: S. cerevisiae bub3 mutant strain, stronger effect = higher value
# Procedure, shortened: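 Inhibition values come from growth of compound-treated mutant yeast normalised to vehicle-treated controls.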
# [7] = NCI Yeast Anticancer Drug Screen. Data for the wt2 strain (AID 169);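 also: 0% = growth of vehicle-treated yeast cultures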; settings: S. cerevisiae wt2 strain growth inhibition, stronger effect = higher value
# Procedure, shortened: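 Against vehicle-treated controls, the growth of yeast exposed to each compound was compared, and the inhibition was recorded.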
# [8] = NCI Yeast Anticancer Drug Screen. Data for the mlh1 strain (AID 171);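 also: 0% = growth of vehicle-treated control cultures of the same strain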; settings: S. cerevisiae mlh1 strain growth inhibition, stronger effect = higher value
# Procedure, shortened: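 Measured: yeast growth. Reference: vehicle-treated controls. Organism: strain with a defined alteration affecting DNA damage repair or cell cycle control, treated with compound.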
# [9] = NCI Yeast Anticancer Drug Screen. Data for the sgs1 strain (AID 173);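 also: 0% = growth of vehicle-only control cultures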; settings: S. cerevisiae sgs1 mutant, stronger effect = higher value
# Procedure, shortened: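 Each compound was added to cultures of the altered yeast strain. Growth was recorded, and inhibition was derived by comparison with vehicle controls.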
# [10] = NCI Yeast Anticancer Drug Screen. Data for the mlh1 rad18 strain (AID 175); settings: S. cerevisiae mlh1 rad18 strain growth inhibition, stronger effect = higher value
# Procedure, shortened: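 Genetically defined yeast (DNA repair-deficient) exposed to compounds; growth inhibition determined relative to vehicle.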
# [11] = NCI Yeast Anticancer Drug Screen. Data for the rad18 strain (AID 177); settings: S. cerevisiae rad18 mutant growth inhibition, stronger effect = higher value
# Procedure, shortened: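 Vehicle-treated cultures served as the baseline for scoring compound-induced growth inhibition in DNA-repair-mutant yeast.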
# [12] = NCI Yeast Anticancer Drug Screen. Data for the rad52 strain (AID 147);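 also: 0% = growth of vehicle-treated control cultures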; settings: S. cerevisiae rad52 mutant growth inhibition, stronger effect = higher value
# Procedure, shortened: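 The repair-mutant yeast strain was incubated with compounds, then growth was read and inhibition derived relative to vehicle.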
# [13] = NCI Yeast Anticancer Drug Screen. Data for the wt1 strain (AID 149);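 also: 0% = growth of vehicle-treated wt1 cultures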; settings: S. cerevisiae wt1 strain (SPY 50644) growth inhibition, stronger effect = higher value
# Procedure, shortened: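 Vehicle-normalised growth inhibition; strain wt1; compound exposure.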
# [14] = NCI Yeast Anticancer Drug Screen. Data for the rad50EPP+ strain (AID 151);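 also: 0% = growth of vehicle-treated control cultures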; settings: S. cerevisiae rad50 mutant strain, stronger effect = higher value
# Procedure, shortened: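 Vehicle-normalised growth inhibition; rad50EPP+ yeast strain, altered in DNA damage repair, compound-treated.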
# [15] = NCI Yeast Anticancer Drug Screen. Data for the mgt1 strain (AID 153); settings: S. cerevisiae mgt1 mutant growth inhibition, stronger effect = higher value
# Procedure, shortened: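 Vehicle-normalized growth inhibition is determined in mgt1 yeast, a strain selected for a defined alteration in DNA repair or cell cycle control.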
# [16] = NCI Yeast Anticancer Drug Screen. Data for the rad50 strain (AID 155);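 also: 0% = growth of vehicle-only cultures of the same strain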; settings: S. cerevisiae rad50 strain growth inhibition, stronger effect = higher value
# Procedure, shortened: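 A DNA repair-deficient yeast mutant serves as the test organism; compound-induced growth inhibition is calculated against vehicle-treated cells.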
# [17] = at 5.0 µM (retest, dose inferred, filed as 0.5)
# [18] = at 50.0 µM (retest, dose inferred, filed as 5.0)
smiles,measurement,setting,value
O=C(CC(=O)n1nc(-c2ccccc2)c(N=Nc2ccc(Cl)cc2)c1-c1ccccc1)Nc1cccc(Cl)c1,growth inhibition,[1]; [17],-4% (inactive)
same,growth inhibition,[1]; at 11.0 µM,-2% (inactive)
same,growth inhibition,[1]; at 33.0 µM,-3% (inactive)
same,growth inhibition,[1]; [18],-19% (inactive)
same,growth inhibition,[1]; at 50.0 µM,46% (inactive)
same,growth inhibition,[1]; at 100.0 µM,-4% (inactive)
same,growth inhibition,[2]; at 1.2 µM,-4% (inactive)
same,growth inhibition,[2]; at 3.7 µM,-3% (inactive)
same,growth inhibition,[2]; at 11.0 µM,-2% (inactive)
same,growth inhibition,[2]; at 33.0 µM,-1% (inactive)
same,growth inhibition,[2]; at 100.0 µM,1% (inactive)
same,growth inhibition,[3]; [17],0% (inactive)
same,growth inhibition,[3]; [18],2% (inactive)
same,growth inhibition,[3]; at 50.0 µM,73.7% (active)
same,growth inhibition,[4]; at 1.2 µM,-8% (inactive)
same,growth inhibition,[4]; at 3.7 µM,-10% (inactive)
same,growth inhibition,[4]; at 11.0 µM,-10% (inactive)
same,growth inhibition,[4]; at 33.0 µM,-11% (inactive)
same,growth inhibition,[4]; at 100.0 µM,-15% (inactive)
same,growth inhibition,[5]; [17],2% (inactive)
same,growth inhibition,[5]; [18],15% (inactive)
same,growth inhibition,[5]; at 50.0 µM,31.6% (inactive)
same,growth inhibition,[6]; at 1.2 µM,27% (inactive)
same,growth inhibition,[6]; at 3.7 µM,28% (inactive)
same,growth inhibition,[6]; [17],8% (inactive)
same,growth inhibition,[6]; at 11.0 µM,34% (inactive)
same,growth inhibition,[6]; at 33.0 µM,45% (inactive)
same,growth inhibition,[6]; [18],78% (active)
same,growth inhibition,[6]; at 50.0 µM,88.7% (active)
same,growth inhibition,[6]; at 100.0 µM,51% (inactive)
same,growth inhibition,[7]; at 1.2 µM,-3% (inactive)
same,growth inhibition,[7]; at 3.7 µM,-3% (inactive)
same,growth inhibition,[7]; at 11.0 µM,-3% (inactive)
same,growth inhibition,[7]; at 33.0 µM,-5% (inactive)
same,growth inhibition,[7]; at 100.0 µM,-5% (inactive)
same,growth inhibition,[8]; at 1.2 µM,-5% (inactive)
same,growth inhibition,[8]; at 3.7 µM,-2% (inactive)
same,growth inhibition,[8]; at 11.0 µM,-2% (inactive)
same,growth inhibition,[8]; at 33.0 µM,-4% (inactive)
same,growth inhibition,[8]; at 100.0 µM,-6% (inactive)
same,growth inhibition,[9]; at 1.2 µM,-4% (inactive)
same,growth inhibition,[9]; at 3.7 µM,-2% (inactive)
same,growth inhibition,[9]; at 11.0 µM,1% (inactive)
same,growth inhibition,[9]; at 33.0 µM,0% (inactive)
same,growth inhibition,[9]; at 100.0 µM,1% (inactive)
same,growth inhibition,[10]; [17],-5% (inactive)
same,growth inhibition,[10]; [18],17% (inactive)
same,growth inhibition,[10]; at 50.0 µM,57.1% (inactive)
same,growth inhibition,[11]; at 1.2 µM,-4% (inactive)
same,growth inhibition,[11]; at 3.7 µM,-4% (inactive)
same,growth inhibition,[11]; at 11.0 µM,-1% (inactive)
same,growth inhibition,[11]; at 33.0 µM,1% (inactive)
same,growth inhibition,[11]; at 100.0 µM,0% (inactive)
c1ccc(-c2cnc3ccccc3c2)cc1,growth inhibition,[12]; at 1.2 µM,0% (inactive)
same,growth inhibition,[12]; at 3.7 µM,3% (inactive)
same,growth inhibition,[12]; at 11.0 µM,0% (inactive)
same,growth inhibition,[12]; at 33.0 µM,28% (inactive)
same,growth inhibition,[12]; at 100.0 µM,99% (active)
same,growth inhibition,[13]; at 1.2 µM,-7% (inactive)
same,growth inhibition,[13]; at 3.7 µM,-8% (inactive)
same,growth inhibition,[13]; at 11.0 µM,-12% (inactive)
same,growth inhibition,[13]; at 33.0 µM,-12% (inactive)
same,growth inhibition,[13]; at 100.0 µM,98% (active)
same,growth inhibition,[14]; at 1.2 µM,7% (inactive)
same,growth inhibition,[14]; at 3.7 µM,14% (inactive)
same,growth inhibition,[14]; at 11.0 µM,37% (inactive)
same,growth inhibition,[14]; at 33.0 µM,70% (active)
same,growth inhibition,[14]; at 100.0 µM,98% (active)
same,growth inhibition,[15]; at 1.2 µM,-5% (inactive)
same,growth inhibition,[15]; at 3.7 µM,-7% (inactive)
same,growth inhibition,[15]; at 11.0 µM,-6% (inactive)
same,growth inhibition,[15]; at 33.0 µM,-6% (inactive)
same,growth inhibition,[15]; at 100.0 µM,96% (active)
same,growth inhibition,[16]; at 1.2 µM,-5% (inactive)
same,growth inhibition,[16]; at 3.7 µM,-3% (inactive)
same,growth inhibition,[16]; [17],-151% (inactive) and -148% (inactive)
same,growth inhibition,[16]; at 11.0 µM,14% (inactive)
same,growth inhibition,[16]; at 33.0 µM,47% (inactive)
same,growth inhibition,[16]; [18],37% (inactive) and 47% (inactive)
same,growth inhibition,[16]; at 50.0 µM,70.1% (active) and 62.7% (inactive)
same,growth inhibition,[16]; at 100.0 µM,99% (active)
same,growth inhibition,[1]; at 1.2 µM,3% (inactive)
same,growth inhibition,[1]; at 3.7 µM,-3% (inactive)
same,growth inhibition,[1]; [17],-52% (inactive)
same,growth inhibition,[1]; at 11.0 µM,-12% (inactive)
same,growth inhibition,[1]; at 33.0 µM,-3% (inactive)
same,growth inhibition,[1]; [18],31% (inactive) and 18% (inactive)
same,growth inhibition,[1]; at 50.0 µM,56.7% (inactive) and 56.4% (inactive)
same,growth inhibition,[1]; at 100.0 µM,99% (active)
same,growth inhibition,[2]; at 1.2 µM,-2% (inactive)
same,growth inhibition,[2]; at 3.7 µM,0% (inactive)
same,growth inhibition,[2]; at 11.0 µM,-1% (inactive)
same,growth inhibition,[2]; at 33.0 µM,18% (inactive)
same,growth inhibition,[2]; at 100.0 µM,99% (active)
same,growth inhibition,[3]; [17],-68% (inactive) and -66% (inactive)
same,growth inhibition,[3]; [18],36% (inactive) and 47% (inactive)
same,growth inhibition,[3]; at 50.0 µM,62% (inactive) and 49.7% (inactive)
same,growth inhibition,[4]; at 1.2 µM,-6% (inactive)
same,growth inhibition,[4]; at 3.7 µM,-7% (inactive)
same,growth inhibition,[4]; at 11.0 µM,-1% (inactive)
same,growth inhibition,[4]; at 33.0 µM,6% (inactive)
same,growth inhibition,[4]; at 100.0 µM,97% (active)
same,growth inhibition,[5]; [17],-68% (inactive) and -62% (inactive)
same,growth inhibition,[5]; [18],-49% (inactive) and -39% (inactive)
same,growth inhibition,[5]; at 50.0 µM,-14.5% (inactive) and -17.3% (inactive)
same,growth inhibition,[6]; at 1.2 µM,-6% (inactive)
same,growth inhibition,[6]; at 3.7 µM,0% (inactive)
same,growth inhibition,[6]; [17],-51% (inactive) and -54% (inactive)
same,growth inhibition,[6]; at 11.0 µM,10% (inactive)
same,growth inhibition,[6]; at 33.0 µM,30% (inactive)
same,growth inhibition,[6]; [18],18% (inactive) and 54% (inactive)
same,growth inhibition,[6]; at 50.0 µM,46.5% (inactive) and 63.5% (inactive)
same,growth inhibition,[6]; at 100.0 µM,99% (active)
same,growth inhibition,[7]; at 1.2 µM,-4% (inactive)
same,growth inhibition,[7]; at 3.7 µM,-3% (inactive)
same,growth inhibition,[7]; at 11.0 µM,-5% (inactive)
same,growth inhibition,[7]; at 33.0 µM,-6% (inactive)
same,growth inhibition,[7]; at 100.0 µM,98% (active)
same,growth inhibition,[8]; at 1.2 µM,2% (inactive)
same,growth inhibition,[8]; at 3.7 µM,-9% (inactive)
same,growth inhibition,[8]; at 11.0 µM,-7% (inactive)
same,growth inhibition,[8]; at 33.0 µM,-9% (inactive)
same,growth inhibition,[8]; at 100.0 µM,99% (active)
same,growth inhibition,[9]; at 1.2 µM,-3% (inactive)
same,growth inhibition,[9]; at 3.7 µM,-5% (inactive)
same,growth inhibition,[9]; at 11.0 µM,-11% (inactive)
same,growth inhibition,[9]; at 33.0 µM,12% (inactive)
same,growth inhibition,[9]; at 100.0 µM,99% (active)
same,growth inhibition,[10]; [17],-127% (inactive) and -135% (inactive)
same,growth inhibition,[10]; [18],-30% (inactive) and -44% (inactive)
same,growth inhibition,[10]; at 50.0 µM,55.5% (inactive) and 45% (inactive)
same,growth inhibition,[11]; at 1.2 µM,-2% (inactive)
same,growth inhibition,[11]; at 3.7 µM,-3% (inactive)
same,growth inhibition,[11]; at 11.0 µM,0% (inactive)
same,growth inhibition,[11]; at 33.0 µM,6% (inactive)
same,growth inhibition,[11]; at 100.0 µM,99% (active)

# Source: PubChem BioAssay (NCI)
